Screening data: PubChem, Broad Institute
An excerpt weighted towards active compounds, which were near 6.7% of everything screened.
C diff HTS: C. difficile growth inhibitors, primary screen, HTS; Clostridium difficile clinical isolate growth, OD600, 24 h; hits give low values; growth activity, negative = inhibition, % at 16 µg/mL (by protocol); 86,000 tested, 0.25% active; AID 1259249, 2017;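 active = mean growth activity at or below -80% and every replicate also at or below -80%; inconclusive = mean at or below -80% but some replicate above -80%; inactive = mean growth activity above -80%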
Tcruzi prolif: T. cruzi intracellular proliferation inhibitors, primary screen, cell-based, beta-gal Tulahuen parasites, NIH3T3 host, luminescence; T. cruzi beta-gal in NIH3T3, GalScreen luminescence, 90 h; inhibition, % at 8.34 µM; 77,000 tested, 5.9% active; AID 624255, 2012;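 active = mean inhibition above about 93%, with at least 55% of replicates each passing it, limit read from the data, passing the limit was not always enough; inconclusive = only one of those two conditions holds; inactive = neither condition holds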
Pf Dd2 inh: P. falciparum Dd2 growth inhibitors, primary screen, SYBR Green fluorescence, single dose replicates. 72 h; hits give low values. activity change, % at 10 µM. 94,000 tested, 2.3% active. AID 1159554, 2015; in the data active = activity change below about -80%; inconclusive = no clear call, values can overlap the other calls
Numbers stand for hits; n = inactive; u = inconclusive; x = not tested or not shown.

SMILES	C diff HTS	Tcruzi prolif	Pf Dd2 inh
COc1ccccc1S(=O)(=O)N(C)C[C@H]1OCc2cn(nn2)CCCC(=O)N([C@@H](C)CO)C[C@@H]1C	x	n	-89
N#C[C@@H]1[C@@H](c2ccc(C#CC3CCCCC3)cc2)[C@H](CO)N1S(=O)(=O)c1ccccc1	n	n	n
C[C@@H]1CCCCO[C@H](CN(C)S(=O)(=O)c2cccs2)[C@H](C)CN([C@H](C)CO)C(=O)c2cc(NS(=O)(=O)c3ccccc3)ccc2O1	n	n	-82.8
COc1cccc(S(=O)(=O)N(C)C[C@H]2Oc3cc(C4=CCCC4)ccc3S(=O)(=O)N([C@@H](C)CO)C[C@H]2C)c1	n	n	n
C[C@H](CO)N1C[C@H](C)[C@@H](CN(C)S(=O)(=O)c2ccc(F)cc2)OCCCC[C@H](C)Oc2ccc(NC(=O)Nc3cccc4ccccc34)cc2C1=O	n	n	n
C[C@H](CO)N1C[C@H](C)[C@H](CN(C)S(C)(=O)=O)Oc2c(NC(=O)CCCCCC(=O)Nc3ccccc3N)cccc2C1=O	n	x	n
CO[C@H]1CN(C)C(=O)c2cc(NS(=O)(=O)c3ccc(Oc4ccccc4)cc3)ccc2OC[C@H](C)NC[C@H]1C	x	n	n
O=C(C[C@@H]1C[C@@H]2c3cc(NC(=O)CC4CC4)ccc3O[C@@H]2[C@H](CO)O1)NCc1ccc2c(c1)OCO2	n	n	n
CCC(=O)N1CCC2(CC1)CN(Cc1cccc(Cl)c1)[C@@H](CO)c1[nH]c3cc(OC)ccc3c12	n	x	n
CCCN(C)C[C@H]1OCCCC[C@H](C)Oc2ccc(NC(=O)Nc3cccc4ccccc34)cc2C(=O)N([C@@H](C)CO)C[C@H]1C	n	n	-91
C[C@@H]1CCCCO[C@@H](CN(C)S(=O)(=O)c2ccc(F)cc2)[C@@H](C)CN([C@@H](C)CO)C(=O)c2cc(NC(=O)Nc3cccc4ccccc34)ccc2O1	n	n	-83.8
Cc1ccccc1S(=O)(=O)N1CC(=O)N2[C@H](CO)[C@H](c3ccc(C#CCN(C)C)cc3)[C@@H]2C1	n	x	n
COc1ccc(CN(C)C[C@H]2Oc3c(NC(=O)Nc4ccc(OC)cc4)cccc3C(=O)N([C@@H](C)CO)C[C@H]2C)cc1	n	n	n
C[C@@H]1CN([C@H](C)CO)C(=O)c2c(c3ccccc3n2C)-c2ccccc2CO[C@H]1CN(C)Cc1cccc(C(F)(F)F)c1	n	x	-84
C[C@@H]1CN([C@@H](C)CO)C(=O)c2c(c3ccccc3n2C)-c2ccccc2CO[C@@H]1CN(C)Cc1ccc2c(c1)OCO2	n	x	-83
C[C@@H]1CN([C@@H](C)CO)C(=O)c2cc(C#Cc3ccccc3F)cnc2O[C@H]1CN(C)S(C)(=O)=O	x	n	n
CC(C)NC(=O)N[C@@H]1CC[C@H](CC(=O)N2CCCCC2)O[C@H]1CO	x	n	n
C[C@H]1CCCCO[C@H](CN(C)C)[C@@H](C)CN([C@@H](C)CO)C(=O)c2cc(NC(=O)Nc3cccc4ccccc34)ccc2O1	n	n	n
C[C@H](CO)N1C[C@H](C)[C@H](CN(C)C(=O)CCCN(C)C)OCCCC[C@H](C)Oc2ccc(NC(=O)c3ccccc3)cc2C1=O	n	n	n
COc1cccc(-c2ccc3c(c2)[C@H]2[C@H](CCN2C(=O)c2cnccn2)[C@H](CO)N3)c1	n	n	n
C[C@H](CO)N1C[C@H](C)[C@H](CN(C)Cc2ccccc2F)Oc2cc(C#CCN(C)C)ccc2S1(=O)=O	n	n	n
C[C@@H]1CCCCO[C@H](CN(C)C(=O)Nc2ccc3c(c2)OCO3)[C@H](C)CN([C@H](C)CO)C(=O)c2cc(NC(=O)NC3CCCCC3)ccc2O1	n	n	-82.0
C[C@@H]1CN([C@@H](C)CO)C(=O)c2cccc(NC(=O)Nc3ccc(C(F)(F)F)cc3)c2O[C@@H]1CN(C)Cc1ccccc1	-98	n	n
CCCNC(=O)C[C@@H]1C[C@H]2c3cc(NC(=O)c4cccnc4)ccc3O[C@H]2[C@H](CO)O1	n	n	n
Cc1noc(C)c1S(=O)(=O)Nc1ccc2c(c1)C(=O)N([C@@H](C)CO)C[C@@H](C)[C@@H](CN(C)C(=O)Nc1ccc(C(F)(F)F)cc1)OCCCC[C@H](C)O2	n	n	-81.7
